Measured values taken from the supplement of paper PMC3334620.
The full ranking holds about 33,000 sequences; the median of “E-score (-0.5 to 0.5)” is about -0.056, and the highest 2% start at about 0.38. The full list was thinned out, with the highest values kept by preference.

biological target: Stb4 (UniProt P50104); assay: PBM E-score (8-mer binding enrichment) (E-score (-0.5 to 0.5)); higher = stronger / more preferred TF binding; settings: protein concentration: 200 nM; construct: GST-DNA-binding domain
Chain of UniProt P50104 (P50104 whole entry, the tested form may be a part): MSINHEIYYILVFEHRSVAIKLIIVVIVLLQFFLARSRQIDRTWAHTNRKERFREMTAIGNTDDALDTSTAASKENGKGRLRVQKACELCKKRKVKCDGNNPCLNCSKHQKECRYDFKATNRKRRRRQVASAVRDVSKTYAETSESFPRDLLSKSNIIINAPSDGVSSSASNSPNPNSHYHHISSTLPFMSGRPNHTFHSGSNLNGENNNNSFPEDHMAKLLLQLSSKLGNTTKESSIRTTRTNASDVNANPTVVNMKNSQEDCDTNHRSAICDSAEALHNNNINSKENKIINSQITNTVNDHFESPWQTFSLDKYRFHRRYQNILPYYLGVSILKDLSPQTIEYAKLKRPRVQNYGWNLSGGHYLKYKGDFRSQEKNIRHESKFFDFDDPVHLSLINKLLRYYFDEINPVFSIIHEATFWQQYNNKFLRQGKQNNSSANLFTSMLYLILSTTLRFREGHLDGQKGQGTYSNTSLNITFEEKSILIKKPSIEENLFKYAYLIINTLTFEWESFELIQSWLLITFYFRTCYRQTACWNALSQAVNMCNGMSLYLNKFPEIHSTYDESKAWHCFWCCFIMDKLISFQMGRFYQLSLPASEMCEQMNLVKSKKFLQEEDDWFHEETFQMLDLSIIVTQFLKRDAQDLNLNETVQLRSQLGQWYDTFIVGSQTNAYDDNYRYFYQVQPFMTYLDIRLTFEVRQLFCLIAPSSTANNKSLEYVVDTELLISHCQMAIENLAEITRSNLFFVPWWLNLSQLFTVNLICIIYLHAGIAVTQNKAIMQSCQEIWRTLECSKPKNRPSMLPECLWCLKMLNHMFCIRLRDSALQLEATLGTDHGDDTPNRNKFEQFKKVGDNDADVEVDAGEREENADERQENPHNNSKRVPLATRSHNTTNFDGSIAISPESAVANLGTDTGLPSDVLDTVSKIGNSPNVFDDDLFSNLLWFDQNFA
In short: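 Yeast transcription factors, full-length or as DNA-binding domains, were expressed with a GST tag using PURExpress in vitro transcription/translation. At about 100-200 nM they were applied to universal all-10-mer Agilent arrays, double-stranded by primer extension on fresh or once-stripped slides. Fluorescent anti-GST detected bound protein, and masliner normalised the scans. E-scores for ungapped eight-base words, pooled with reverse complements, came from the Universal PBM Analysis Suite.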

Sequence | PBM E-score
CCGAGGCA | 0.396
GAGTGATC | -0.021
CACCGAAA | 0.201
ACATCCGA | 0.486
AGCCGGGC | 0.166
GATCCGGA | 0.421
GTCGGCTA | 0.377
GGCGGAAA | 0.277
TAGGATCA | -0.0704
TCGAGAAA | -0.141
CGTCCTGA | -0.249
AGACTATG | -0.17
TCAGCCCA | -0.11
CGGATATA | 0.452
CCTCTTAC | -0.274
ACAGGACA | -0.0558
CTCGGGCC | 0.343
ACCCTCGA | -0.165
CACACTAA | -0.194
ATCCGGGG | 0.398
CATATCCA | -0.178
TAAAACAA | -0.199
AGAAAGGG | -0.138
TCATCCCA | -0.181
AAACCCGC | 0.246
AGACCGTG | -0.0481

Sequence | PBM E-score
CGCGGATC | 0.263
CCACAGAA | -0.0915
TATGAAGA | -0.0238
GGTGAGTA | -0.183
GACGGGTA | 0.267
GGGCCGAA | 0.314
AGCCGGAC | 0.239
AATTTCGG | 0.393
CCGGTCCC | 0.282
AAGCCGGA | 0.355
ACCGGTTC | 0.216
AACTCGTG | 0.0628
GTTCGGTA | 0.425
CGACCCGA | 0.4
CCTGCCGA | 0.359
ATCGGCTA | 0.403
CAAGAAAG | -0.0821
CCGAACCA | 0.356
CACGGATC | 0.35
AGCAGCTG | -0.307
GGATCGAA | 0.214
CAATTTAC | -0.00625
GAGCACTC | 0.09
CTTCGGCC | 0.218
GCCGAACA | 0.393
GGCCTAAA | -0.102

Sequence | PBM E-score
AGAGGATG | -0.0042
ATTTCCAA | 0.0026
CTCGGGAA | 0.462
ATTCCGAA | 0.464
CCGAGCGG | 0.431
AGCGGAAT | 0.141
TCGAGCAA | -0.141
CCGGATGA | 0.366
ACTGGGCT | -0.0497
ATCCGAGA | 0.471
ATGCCGCA | 0.0956
AGTCCGAG | 0.371
AGTCGCAT | -0.137
CCGAACAG | 0.4
CTGCTCGC | -0.0171
CCGAGTCC | 0.403
GCGAGGTA | -0.124
ACGCCATA | -0.131
GAACGGTC | 0.148
GCAGCCAA | -0.103
AGATCGGA | 0.438
CGGAAGGA | 0.397
AGGATACA | -0.261
ATTTTCGA | -0.256
CGGATAGA | 0.454
AGCATCCA | -0.115

Sequence | PBM E-score
AAACCCGA | 0.403
AGCTCGCA | -0.108
AGCCCGTC | -0.0989
TCTTGCAA | 0.0931
AAATCCCG | 0.339
ATACGGAA | 0.36
TAGTAACA | -0.0586
AAGAATAT | 0.0558
TACCGAGA | 0.431
TCCGACGA | 0.386
ATCGGGAA | 0.412
GCGACCAA | -0.183
CTAGGCAG | -0.169
AACCGGGG | 0.164
CGTGCTTA | -0.0565
ATCGGAAG | 0.433
GCCGGACC | 0.196
ATGTTCCA | -0.0991
ACAAGAAC | 0.101
ATCCGAAT | 0.48
CCTCGCGC | -0.0639
GCCTACCC | 0.0606
ACGGAAGA | 0.349
GAGTCGCA | -0.21
ACCAAGGA | 0.00373
CGCGGCTC | 0.191

Sequence | PBM E-score
AGCCGGAT | 0.396
AGGTACCG | 0.254
CCCGAGCA | 0.405
CCTCCGAG | 0.4
ACATCGGA | 0.346
TAATCCTA | -0.00858
CGCCCGAA | 0.293
GACGGAAA | 0.36
AAAGCCAG | -0.246
GCTTCCTA | -0.0701
CCAGACTC | -0.0717
CGCTCGCA | 0.104
ATATAGCA | -0.202
TCCTCCAA | -0.181
GGTCTAAC | 0.0261
CTGGCTGC | -0.108
AGACTGGC | -0.17
CGACATTA | 0.187
ACAGTGCT | -0.181
ACCGAGTA | 0.321
GTCCTCGA | -0.228
AGCCGACC | 0.293
ACTCGGAT | 0.467
CACGAACA | -0.0987
ACCGAGGC | 0.302
GATAAGAC | 0.0398

Sequence | PBM E-score
GCCTAGAC | -0.139
TCCGCCGA | 0.403
TACCAAAA | -0.12
AGGTACGA | -0.0929
AGTTCCTG | -0.14
ATTCCGAC | 0.416
CTCGGCTC | 0.422
AGGAGTCG | -0.142
CGGATCAC | 0.397
AACCGAGT | 0.305
CCACTGCA | -0.135
ACATCCGT | 0.348
AGGCTAAA | -0.163
CAGGATAC | -0.198
AAAACCCA | -0.0723
CACCGGAA | 0.412
TCGGTAAA | 0.433
CCGCGATC | 0.142
CTGCTAGC | -0.23
TGTCGTAA | -0.215
AACTCCGG | 0.352
AGTTCCCC | 0.138
CCCGCATC | 0.101
GATTCGGC | 0.393
AAGCCTAC | -0.253
AAGAGGTG | -0.0351

Sequence | PBM E-score
GGACCCTA | -0.144
ACCCGGGT | 0.41
GCCATTCC | 0.127
TTACGGAA | 0.365
AGCATTGG | -0.12
AGTCTCGC | -0.0759
GCGCCGAA | 0.388
ATCCTCGG | 0.417
ATACCAGC | -0.121
ACAGGCAT | -0.242
ATGGTCGC | -0.0565
CAATCGGA | 0.374
ATCGGAAT | 0.434
CGTCTCAG | -0.235
AAAGGCGA | -0.0639
CGCGGAAG | 0.357
AGCGGATA | 0.386
GCCGCCGA | 0.331
AATACAGT | -0.194
ATCGGTAA | 0.336
AGGTCCCG | 0.325
AATCGGAC | 0.133
ATATCCGA | 0.482
CGGGATAG | 0.191
CCCCGGGA | 0.307
CCAAACAG | -0.345

Sequence | PBM E-score
GCGGATCC | 0.301
GGCATGCC | 0.156
AAGCCGAG | 0.401
CGGATGTA | 0.443
ATGCGAGG | -0.224
ATTCGGTA | 0.36
GTTCCCAA | -0.009
TTGATCAA | -0.205
CGTCCGAG | 0.257
ACGAGCTC | 0.0375
CGTTCGGC | 0.368
GCTCGTAC | -0.0377
GGTAGACC | 0.143
GATCCTTA | -0.0996
ATCTTCGG | 0.423
GCCGACGA | 0.285
AGTTCGGA | 0.442
CCACTCTC | 0.0625
GATCAGGA | -0.029
ATTCACAA | -0.0973
CCGTCGGA | 0.397
AGCTTCGG | 0.395
CGGATGAG | 0.369
GCCCGGAA | 0.423
AGGAACCG | 0.263
TAATCCGA | 0.39

Sequence | PBM E-score
ACGGGACA | 0.276
AACCATGT | 0.0503
ACGTCGGA | 0.389
ACGCCGAA | 0.317
CCGATCCC | 0.34
AAGATCCC | 0.126
AAGCTCGA | 0.0225
GGCTCGGA | 0.466
CCCGGAAA | 0.39
AAATCCGT | 0.186
GGATCATA | 0.228
AGGATGTA | -0.177
GGAGGAAC | -0.0445
CCGTGAAA | 0.145
TGCCAAAA | -0.0796
AGGATCCC | 0.0362
CCCGAAGG | 0.394
AATTCGGT | 0.278
CGGGTAGA | 0.389
CCGGGTAG | 0.355
ATCGGCAG | 0.321
CCGAGTAC | 0.383
AAAGGGTC | -0.0434
AGAGCCGG | 0.24
ATTCCGAG | 0.472
TGATCGAA | -0.125

Sequence | PBM E-score
ATGCTCGA | -0.139
CCAAGTAC | -0.196
TGGAACAA | -0.2
ACCTCGGA | 0.463
AGGAAACA | -0.0661
CGTCCCGC | 0.248
AAGTTCGG | 0.421
GACAGATC | 0.0617
TAGCCCGA | 0.245
CCGAACCC | 0.37
AGCTCGCG | -5e-05
CTTCGAAA | -0.2
AACCCGAT | 0.285
ACCTCGGG | 0.421
ACCCCCGA | 0.317
AATCGGAT | 0.424
ATATAGCC | 0.183
AATGTCCC | 0.169
CGTAGGGC | -0.195
CACGGAAG | 0.36
AATACCCA | -0.00809
CGGCGGAA | 0.408
GCGATCTA | -0.0238
CACTTCCA | -0.0868
CATCGGGA | 0.331
ACTTCGCG | 0.116

Sequence | PBM E-score
AACTTGCC | 0.139
GGTTGGAA | 0.12
CCTATTGC | -0.0913
ATCTCGAA | -0.0183
CGGAAAGA | 0.407
ATGCCAAA | -0.302
CAGGCGGC | 0.067
CGTTCAGC | -0.00077
GATCCGCC | 0.273
CGCGAGAC | -0.0463
AGGTTCGC | 0.0812
AGCCAAGA | -0.22
CCGGATTA | 0.319
AACCGTCT | 0.00908
GTCGGGTA | 0.445
CAGTTCGG | 0.409
CGGGCCGA | 0.435
GCCGAGGC | 0.436
CGCCGGAC | 0.146
AGGCTCCC | -0.0221
CCGGGAAC | 0.381
TACGAGGA | -0.193
TATCGGCA | 0.326
CAGGAATC | -0.0371
CACGGCCC | 0.0623
CCCTCGCC | -0.217

Sequence | PBM E-score
AACGAGAT | 0.0091
AGGATATA | -0.0497
AGAGGGAT | -0.271
AAGCCGAT | 0.299
CTGAGCTC | -0.172
CCCCCGAC | 0.175
TCCCGGAA | 0.407
ATTACGCA | 0.00056
AGGTTTAC | -0.0584
AGGATGAA | -0.0759
ATATCCGC | 0.389
ATTACCAG | -0.105
CAATTTCG | 0.0914
CAATAGGG | -0.163
GTACCCTA | -0.206
CCCGCCGA | 0.367
GTCGGACA | 0.22
CGCTCGTA | -0.176
GCATCCGC | 0.295
AATGGTTG | 0.02
ATATCTGA | -0.0996
AACCGACA | 0.286
CCGATCCG | 0.445
GGAAGTGA | 0.245
CCGGTAGA | 0.264
CGGTCGGC | 0.318

Sequence | PBM E-score
ACCCGAGC | 0.468
AGAAGTGC | -0.122
ATGACCCA | -0.283
ACGAACAA | 0.079
ATCTCGGA | 0.461
CGGATACG | 0.409
CGGGTTTC | 0.277
ATCTAACA | -0.00015
ATATCCTC | -0.03
AGTATCGA | -0.072
ACATCGAC | -0.0835
ACTTCGCA | -0.156
ATTACCCA | -0.0268
ACCTTCGA | -0.171
GCGTTCCA | -0.104
TATGCCCA | -0.104
AAAGGGGA | -0.22
GGAGAGAA | 0.0164
AACTGAAA | -0.121
GGTGCCTA | -0.0355
ACGGCCAG | -0.124
GGGATGTA | 0.109
ATAACCGC | 0.0841
CCCGCAAC | 0.228
TTAGACAA | -0.0136
ACTTCCCA | -0.158

Sequence | PBM E-score
CTATCCAA | -0.268
ATACCGAT | 0.285
CAACTAGA | -0.182
CTTCCTCA | -0.208
AATCGGAA | 0.425
CAGGCTCG | 0.08
CACCGAAC | 0.224
CCGCCGCA | 0.0672
TCCCGGCA | 0.298
CAGATAGC | -0.0171
GCCGAACC | 0.395
ACATTTCC | 0.141
GTCCCCGA | 0.288
